This note sets out measurements from PubChem BioAssay (EPA / NIEHS).

Active and inactive are the calls of the source. How the source made its calls: active means hit-call score of the fitted dose curve at least 0.9, where 1 is the maximum; inactive means score below 0.9.

One test in a line: ATG_FoxO_CIS: Attagene CIS-FACTORIAL HepG2 Assay for human Forkhead box O (FoxO) (AID 2282943). To be noted: HepG2 Attagene cis-reporter, FoxO element, mRNA; actives raise or lower the signal. Summed up:
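Human hepatoma HepG2 cells carry transiently introduced reporter transcription units controlled by cis promoter elements. Chemical treatment lasted 24 h, and mRNA signal was compared with DMSO.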
`Nc1ccc(N=Nc2ccccc2)cc1`: the compound was called inactive.
In the case of `O=C(O)C1C2CCC(O2)C1C(=O)O` (stereo unspecified), the call was inactive.
With `O=C(Nc1ccccc1)c1ccccc1I`, the compound was called inactive.
With `CC(O)CCO` (stereo unspecified), the result was inactive.
In the case of `CC(C)(C)OOC(C)(C)CCC(C)(C)OOC(C)(C)C`, the result was inactive.
As for `O=C(Oc1ccc(Br)cc1)N1CCN2CCC1CC2`, the compound was called inactive.
For the compound `[O-][Cl+]O`, the result was inactive.
Still for that read-out and setting: the value for `Nc1ccc(Cl)cc1N` was “inactive”.
In general, AC50 refers to the concentration at which the activity in the assay is half-maximal. As to `COc1cc(C=O)cc2c1[C@H](COC(N)=O)[C@]1(OC(C)=O)ON2C[C@H]2[C@@H]1N2C(C)=O`, the AC50 was 58.9 µM (active).
As for `Nc1ccc([N+](=O)[O-])cc1`, the compound was called inactive.
Still for that read-out and setting: to `OCCCBr` belongs “inactive”; to `CNC(=O)Oc1cccc2c1OC(C)(C)C2`, “inactive”.
The same measure, in the same setting: the value for `N#CC(Br)(Br)C(N)=O` was “inactive”; that for `Clc1ccc(C(c2ccc(Cl)cc2)C(Cl)Cl)cc1` was “inactive”; that for `Cc1ccc(N=C=O)cc1N=C=O` was “inactive”.
Consider `c1ccc2c(c1)-c1cccc3cccc-2c13`, for which the compound was called inactive.
On the same count and under the same terms, to `ClC1=C(Cl)C2(Cl)C3C(Cl)C=CC3C1(Cl)C2(Cl)Cl` (stereo unspecified) belongs “inactive”.
Take `COC(=O)c1ccccc1N`: the compound was classed as inactive.
The same measure, in the same setting: the value for `c1ccc(NNc2ccccc2)cc1` was “inactive”; that for `c1ccc(C2CO2)cc1` (stereo unspecified) was “inactive”.
The same measure, in the same setting: the value for `c1ccc2c(c1)oc1ccccc12` was “inactive”; that for `O=Cc1ccco1` was “inactive”.
For `CCC(C)c1ccc(O)cc1` (stereo unspecified), the compound was classed as inactive.
As for `CCOc1cccc(C2(N3CCN(c4ccccc4)CC3)CCC(C)CC2)c1` (stereo unspecified), the result was inactive.
In the case of `COP(=S)(OC)SCN1C(=O)c2ccccc2C1=O`, the outcome was inactive.
On to `[Cl-].[Cl-].[Hg+2]`, for which the outcome was inactive.
On to `CCN(CC)N=O`, for which the outcome was inactive.
`O=C(N[C@H](c1ccccc1)[C@@H]1CN2CCC1CC2)c1c(Cl)ccc(C(F)(F)F)c1Cl`: the compound was called inactive.

A further test can be described thus: ATG_GATA_CIS: Attagene CIS-FACTORIAL HepG2 Assay for human GATA Binding Protein (AID 2282944). Particulars: HepG2 GATA cis-element reporter, Attagene multiplex mRNA; actives raise or lower the signal. An outline of the steps:
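After transfecting HepG2 cells with multiple cis-regulated reporter units, chemicals are dosed for 24 h; isolated RNA undergoes RT-PCR and fluorescent labeling before capillary electrophoresis, with activity expressed against DMSO.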
Regarding `Nc1ccc(N=Nc2ccccc2)cc1`, the result was inactive.
In the case of `O=C(O)C1C2CCC(O2)C1C(=O)O` (stereo unspecified), the call was inactive.
Still for that read-out and setting: the value for `O=C(Nc1ccccc1)c1ccccc1I` was “inactive”; that for `CC(O)CCO` (stereo unspecified) was “inactive”; that for `CC(C)(C)OOC(C)(C)CCC(C)(C)OOC(C)(C)C` was “inactive”.
Regarding `O=C(Oc1ccc(Br)cc1)N1CCN2CCC1CC2`, the compound was classed as inactive.
The same measure, in the same setting: the value for `[O-][Cl+]O` was “inactive”; that for `Nc1ccc(Cl)cc1N` was “inactive”.
As to `COc1cc(C=O)cc2c1[C@H](COC(N)=O)[C@]1(OC(C)=O)ON2C[C@H]2[C@@H]1N2C(C)=O`, the AC50 was 10.8 µM (active).
On to `Nc1ccc([N+](=O)[O-])cc1`, for which the outcome was inactive.
Regarding `OCCCBr`, the compound was called inactive.
As for `CNC(=O)Oc1cccc2c1OC(C)(C)C2`, the outcome was inactive.
Consider `N#CC(Br)(Br)C(N)=O`, for which the call was inactive.
Same read-out and setting: to `Clc1ccc(C(c2ccc(Cl)cc2)C(Cl)Cl)cc1` belongs “inactive”; to `Cc1ccc(N=C=O)cc1N=C=O`, “inactive”; to `c1ccc2c(c1)-c1cccc3cccc-2c13`, “inactive”.
With `ClC1=C(Cl)C2(Cl)C3C(Cl)C=CC3C1(Cl)C2(Cl)Cl` (stereo unspecified), the compound was called inactive.
`COC(=O)c1ccccc1N`: the compound was called inactive.
Still for that read-out and setting: to `c1ccc(NNc2ccccc2)cc1` belongs “inactive”.
For the compound `c1ccc(C2CO2)cc1` (stereo unspecified), the call was inactive.
Turning to `c1ccc2c(c1)oc1ccccc12`, the compound was classed as inactive.
On the same count and under the same terms, to `O=Cc1ccco1` belongs “inactive”; to `CCC(C)c1ccc(O)cc1` (stereo unspecified), “inactive”; to `CCOc1cccc(C2(N3CCN(c4ccccc4)CC3)CCC(C)CC2)c1` (stereo unspecified), “inactive”.
With `COP(=S)(OC)SCN1C(=O)c2ccccc2C1=O`, the compound was classed as inactive.
With `[Cl-].[Cl-].[Hg+2]`, the call was inactive.
On the same count and under the same terms, the value for `CCN(CC)N=O` was “inactive”.
On to `O=C(N[C@H](c1ccccc1)[C@@H]1CN2CCC1CC2)c1c(Cl)ccc(C(F)(F)F)c1Cl`, for which the result was inactive.

A short description of another test: ATG_GLI_CIS: Attagene CIS-FACTORIAL HepG2 Assay for human Zinc Finger Protein GLI1 (AID 2282945). Particulars: HepG2, Attagene cis-factorial reporter mRNA, GLI element; actives raise or lower the signal. An outline of the steps:
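Bidirectional curve fits relative to DMSO, using reporter mRNA levels from RT-PCR plus capillary electrophoresis. Cells were HepG2 transiently carrying cis-regulated reporter constructs, harvested 24 h after dosing.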
As to `O=C(Nc1ccccc1)c1ccccc1I`, the compound was classed as inactive.
With `CC(C)(C)OOC(C)(C)CCC(C)(C)OOC(C)(C)C`, the outcome was inactive.
As to `O=C(Oc1ccc(Br)cc1)N1CCN2CCC1CC2`, the outcome was inactive.
The same measure, in the same setting: to `COc1cc(C=O)cc2c1[C@H](COC(N)=O)[C@]1(OC(C)=O)ON2C[C@H]2[C@@H]1N2C(C)=O` belongs “inactive”; to `OCCCBr`, “inactive”; to `N#CC(Br)(Br)C(N)=O`, “inactive”.
Same read-out and setting: the value for `Cc1ccc(N=C=O)cc1N=C=O` was “inactive”; that for `c1ccc2c(c1)-c1cccc3cccc-2c13` was “inactive”; that for `ClC1=C(Cl)C2(Cl)C3C(Cl)C=CC3C1(Cl)C2(Cl)Cl` (stereo unspecified) was “inactive”.
The same measure, in the same setting: the value for `O=Cc1ccco1` was “inactive”; that for `CCC(C)c1ccc(O)cc1` (stereo unspecified) was “inactive”.
Take `CCOc1cccc(C2(N3CCN(c4ccccc4)CC3)CCC(C)CC2)c1` (stereo unspecified): the compound was classed as inactive.
`COP(=S)(OC)SCN1C(=O)c2ccccc2C1=O`: the compound was called inactive.
Same read-out and setting: the value for `[Cl-].[Cl-].[Hg+2]` was “inactive”; that for `O=C(N[C@H](c1ccccc1)[C@@H]1CN2CCC1CC2)c1c(Cl)ccc(C(F)(F)F)c1Cl` was “inactive”.
